Measured values reported in PubChem BioAssay (EPA / NIEHS).
Inconclusive results are not listed. Some compounds were tested as several samples or in several runs, with calls that do not always agree. Calls of active or inactive are those of the source. Rule for the calls: active = hit-call score of the fitted dose curve at least 0.9, where 1 is the maximum; inconclusive = response in the unintended direction; inactive = score below 0.9.

target: human Peroxisome Proliferator-activated Receptor alpha (PPARa), PPARA (gene 5465) (UniProt Q07869); test: ATG_PPARa_TRANS: Attagene TRANS-FACTORIAL HepG2 Assay for human Peroxisome Proliferator-activated Receptor alpha (PPARa) (AID 2283001);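 for AC50: potency for gain of reporter signal over DMSO so agonist or activator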
Outline: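 Exposure: 24 h, transiently transfected HepG2 cells. Endpoint: GAL4-UAS reporter mRNA, RT-PCR with capillary electrophoresis fluorescence. Baseline: DMSO; increases fitted.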

Sequence of human Peroxisome Proliferator-activated Receptor alpha (PPARa), PPARA (gene 5465) (Q07869 whole entry, looked up, the tested form may be a part): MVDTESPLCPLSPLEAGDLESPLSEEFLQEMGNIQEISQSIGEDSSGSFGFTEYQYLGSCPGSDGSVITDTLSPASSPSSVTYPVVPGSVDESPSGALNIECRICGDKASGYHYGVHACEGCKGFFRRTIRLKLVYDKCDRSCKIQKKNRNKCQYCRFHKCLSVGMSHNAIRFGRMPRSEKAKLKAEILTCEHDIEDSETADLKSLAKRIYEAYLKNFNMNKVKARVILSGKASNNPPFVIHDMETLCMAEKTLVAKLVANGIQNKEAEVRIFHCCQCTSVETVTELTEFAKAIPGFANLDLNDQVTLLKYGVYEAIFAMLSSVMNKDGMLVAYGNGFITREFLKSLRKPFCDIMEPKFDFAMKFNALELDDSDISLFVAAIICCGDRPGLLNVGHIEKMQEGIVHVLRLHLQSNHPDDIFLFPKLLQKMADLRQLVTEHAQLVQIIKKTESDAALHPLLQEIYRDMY

Structure (SMILES) | outcome | AC50
O=S(=O)(C(Cl)(Cl)Cl)C(Cl)(Cl)Cl | inactive | –
Cc1cc(Cl)ccc1OC(C)C(=O)O (centres undefined) | inactive | –
O=C(Cc1ccccc1)OCCc1ccccc1 | inactive | –
O=[N+]([O-])c1ccc(Nc2ccccc2)cc1 | inactive | –
C[C@]12CC[C@@H](O)C[C@@H]1CC[C@@H]1[C@@H]2CC[C@]2(C)C(=O)CC[C@@H]12 | inactive | –
Oc1cccc(-c2ccccc2)c1 | inactive | –
NC(=O)CCl | inactive | –
O=c1oc2ccccc2c(O)c1C(CC(O)c1ccc(-c2ccc(Br)cc2)cc1)c1ccccc1 (centres undefined) | inactive | 25.3 µM (active)
C#CCOC(=O)/C=C(C)/C=C/CC(C)CCCC(C)C (centres undefined) | – | 14.9 µM (active)
CCCCCCCCCCCCN(C)C | inactive | –
CCOC(=O)CCN(SN(C)C(=O)Oc1cccc2c1OC(C)(C)C2)C(C)C | inactive | –
N#CCCC(Br)(C#N)CBr (centres undefined) | inactive | –
CCOC(=O)CC(=O)CCl | inactive | –
O=C1C=CC(=O)c2ccccc21 | inactive | –
Oc1ccc(Cc2ccc(O)cc2)cc1 | inactive | –
CC(C=O)Cc1ccc2c(c1)OCO2 (centres undefined) | inactive | –
Nc1c(Oc2ccccc2)cc(O)c2c1C(=O)c1ccccc1C2=O | inactive | –
CC(C)(C)c1cc([N+](=O)[O-])cc(C(C)(C)C)c1O | inactive | –
Oc1c(Cl)cc(Cl)cc1Cl | – | 15.9 µM (active)
O=[N+]([O-])c1cccc2ccccc12 | inactive | –
Cc1ccc2nc3sc(=O)sc3nc2c1 | inactive | –
c1ccc(-c2cccc(-c3ccccc3)c2)cc1 | inactive | –
CCC(C)(C#N)N=NC(C)(C#N)CC (centres undefined) | inactive | –
CCN(CC)C(=O)C(Cl)=C(C)OP(=O)(OC)OC | inactive | –
OCCCCO | inactive | –
Cc1ccccc1OP(=O)(Oc1ccccc1)Oc1ccccc1 | inactive | –
COCC(=O)N(c1c(C)cccc1C)[C@H](C)C(=O)OC | inactive | –
CCCCOC(=O)COC(=O)c1ccccc1C(=O)OCCCC | inactive | –

target: human Peroxisome Proliferator-activated Receptor delta (PPARd), PPARD (gene 5467) (UniProt Q03181); test: ATG_PPARd_TRANS: Attagene TRANS-FACTORIAL HepG2 Assay for human Peroxisome Proliferator-activated Receptor delta (PPARd) (AID 2283002)
Outline: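 HepG2 cells transiently transfected with multiplexed GAL4-UAS reporter units and exogenous chimeric NR-Gal4 proteins; 24 h compound exposure. Reporter mRNA measured by RT-PCR, 6-FAM labelling, HpaI digestion and capillary electrophoresis; gain of signal versus DMSO.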

Sequence of human Peroxisome Proliferator-activated Receptor delta (PPARd), PPARD (gene 5467) (Q03181 whole entry, looked up, the tested form may be a part): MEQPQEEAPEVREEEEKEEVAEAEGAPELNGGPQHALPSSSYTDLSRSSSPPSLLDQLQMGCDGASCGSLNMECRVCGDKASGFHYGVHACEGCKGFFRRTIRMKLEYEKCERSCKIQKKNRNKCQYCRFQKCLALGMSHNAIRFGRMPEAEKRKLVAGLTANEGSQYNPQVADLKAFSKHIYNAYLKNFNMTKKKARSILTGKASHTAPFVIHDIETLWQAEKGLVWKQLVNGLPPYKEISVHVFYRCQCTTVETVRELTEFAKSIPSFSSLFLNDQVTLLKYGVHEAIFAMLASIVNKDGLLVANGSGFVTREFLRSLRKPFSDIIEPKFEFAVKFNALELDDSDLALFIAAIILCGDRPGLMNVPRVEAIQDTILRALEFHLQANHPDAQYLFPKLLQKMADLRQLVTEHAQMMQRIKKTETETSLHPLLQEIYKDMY

Structure (SMILES) | outcome | AC50
OC(Cc1ccccc1Cl)(Cn1cncn1)C1(Cl)CC1 (centres undefined) | inactive | –
O=S(=O)(C(Cl)(Cl)Cl)C(Cl)(Cl)Cl | inactive | –
O=C(Cc1ccccc1)OCCc1ccccc1 | inactive | –
CCOP(=S)(OCC)OP(=S)(OCC)OCC | inactive | –
Oc1cccc(-c2ccccc2)c1 | inactive | –
NC(=O)CCl | inactive | –
C#CCOC(=O)/C=C(C)/C=C/CC(C)CCCC(C)C (centres undefined) | inactive | –
CCCCCCCCCCCCN(C)C | inactive | –
Cc1ccccc1OP(=O)(Oc1ccccc1C)Oc1ccccc1C | inactive | –
O=S(=O)(c1ccc(Cl)cc1)c1cc(Cl)c(Cl)cc1Cl | inactive | –
CC(C)(COCC1CO1)COCC1CO1 (centres undefined) | inactive | –
Nc1c(Oc2ccccc2)cc(O)c2c1C(=O)c1ccccc1C2=O | inactive | –
CC(C)(C)c1cc([N+](=O)[O-])cc(C(C)(C)C)c1O | inactive | –
[Cl][Sn]([c]1ccccc1)([c]1ccccc1)[c]1ccccc1 | – | 0.249 µM (active)
CC1(C)[C@H](C(=O)O[C@H](C#N)c2cccc(Oc3ccccc3)c2)[C@@H]1/C=C(\Cl)C(F)(F)F | inactive | –
Cc1ccc(OP(=O)(Oc2ccc(C)cc2C)Oc2ccc(C)cc2C)c(C)c1 | inactive | –
CCN(CC)C(=O)C(Cl)=C(C)OP(=O)(OC)OC | inactive | –
CCOP(=O)(OCC)OC(=CCl)c1ccc(Cl)cc1Cl | inactive | –
Cc1cccc(OP(=O)(Oc2cccc(C)c2)Oc2cccc(C)c2)c1 | inactive | –
CCCCOC(=O)COC(=O)c1ccccc1C(=O)OCCCC | inactive | –
